Source: PubChem
PL biosyn Enam: animal cell phospholipid biosynthesis inhibition, Enamine screen | ZR-82 CHO cells, pyrene fatty acid UV survival, CellTiter Blue; peroxisome-deficient CHO-K1 mutant line; plus DGAT-1, DGAT-2 and ACAT inhibitors | calls only at 10 µM | hit rate 0.4% among 20,000 | AID 1347385;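 active = cell survival signal 2 SD away from solvent-only control wells, confirmed on one or two retests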;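 also: 3 h compound exposure then viability read about one day after UV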
The depositor's hits bear a star. This is one part of a sample in which hits are shown more often than they occur.

Cc1nn(-c2ccccc2)c(N)c1N=Nc1ccc2ccccc2c1 was read as PL biosyn Enam inactive.
FC(F)Sc1ccc(NC(=S)NC2CCC(NC(=S)Nc3ccc(SC(F)F)cc3)CC2)cc1 (stereo not given) was read as PL biosyn Enam inactive.
Screening O=[N+]([O-])c1ccc(N/N=C2\CCc3ccccc32)cc1 returned PL biosyn Enam active.
`CC1(C)C2CC=C(/C=N/NC(=S)Nc3cccnc3)C1C2` (stereo not given) gave PL biosyn Enam inactive.
`C=CCn1c(SCc2cc(Cl)c3c(c2)OCCO3)nnc1-c1ccncc1` gave PL biosyn Enam inactive.
Cc1cc(Sc2nc(N)ncc2[N+](=O)[O-])ncn1 was read as PL biosyn Enam inactive.
O=P1(Nc2cccc3ccccc23)C=C(c2ccccc2)OC(c2ccccc2)=C1 was read as PL biosyn Enam inactive.
Screening Fc1ccc(NC(=S)Nc2ccc(Cl)c(Cl)c2)cc1Cl returned PL biosyn Enam inactive.
For Clc1ccccc1/C=N/NC1=Nc2cccc3cccc1c23 the results were PL biosyn Enam inactive.
`CCOP(=O)(OCC)C1(C)N(C)c2ccc(N=Nc3ccc([N+](=O)[O-])cc3)cc2C1(C)C` (stereo not given) gave PL biosyn Enam active.
CN(C)c1ccc(N=Nc2ccc(SC(F)(F)F)cc2[N+](=O)[O-])cc1 was read as PL biosyn Enam inactive.
Screening O=C(NC1CCCCC1)N1N=C2/C(=C/c3ccc(Br)cc3)CCCC2C1c1ccc(Br)cc1 (stereo not given) returned PL biosyn Enam inactive.
For NC(=O)N/N=C1\CCS(=O)(=O)c2ccc(F)cc21 the results were PL biosyn Enam inactive.
O=S1(=O)CC/C(=N/Nc2ccc(Cl)cc2)c2cc(F)ccc21 was read as PL biosyn Enam active.
Screening O=[N+]([O-])c1ccc(N/N=C2\CCCCc3ccccc32)cc1 returned PL biosyn Enam active.
Screening Cc1sc2ncnc(NC3CCC(O)CC3)c2c1C (stereo not given) returned PL biosyn Enam inactive.
`Cc1nc(N)sc1N=Nc1cc(C(F)(F)F)ccc1Cl` gave PL biosyn Enam active.
Screening c1ccc(N/N=C2\CCCc3ccccc32)nc1 returned PL biosyn Enam inactive.
`CCN1C(=Cc2cc(C)[n+](CCO)c(C)c2)Sc2ccccc21` gave PL biosyn Enam inactive.
Screening Cc1nn(CC(=O)N2CC3(C)CC2CC(C)(C)C3)c(C)c1[N+](=O)[O-] (stereo not given) returned PL biosyn Enam inactive.
Fc1cc(Cl)ccc1NC(=S)Nc1ccc(Cl)c(Cl)c1 was read as PL biosyn Enam active.
For CCNC(=S)N/N=C/C1=CCC2CC1C2(C)C (stereo not given) the results were PL biosyn Enam inactive.
For O=C(c1ccccc1)C(Sc1nnc(-c2ccc3c(c2)OCO3)o1)c1ccccc1 (stereo not given) the results were PL biosyn Enam active.
For c1ccc(NNC2=Nc3cccc4cccc2c34)cc1 the results were PL biosyn Enam active.
For Nc1ncc(Cc2ccc(F)cc2)s1 the results were PL biosyn Enam inactive.
Screening CC(NC(=O)[C@H](C)NC(N)=O)C12CC3CC(CC(C3)C1)C2 (stereo not given in full) returned PL biosyn Enam inactive.
Screening O=[N+]([O-])c1cc(S(=O)(=O)c2ccc(Cl)c([N+](=O)[O-])c2)ccc1Cl returned PL biosyn Enam inactive.
For CCNC(=S)N/N=C(\C)c1cccs1 the results were PL biosyn Enam inactive.
Screening CC(=O)N1CCCCNC1=S returned PL biosyn Enam inactive.
Screening c1ccc2c(N=Nc3c4[nH]c5ccccc5nc-4c4ccccc34)cccc2c1 returned PL biosyn Enam inactive.
For Cc1cccc(NC(=S)NC2CC3CCC2C3)n1 (stereo not given) the results were PL biosyn Enam inactive.
For CN(C)C(CNc1ncnc2sccc12)c1cccs1 (stereo not given) the results were PL biosyn Enam inactive.
`CN(C)S(=O)(=O)c1ccc(N=Nc2sc(N)nc2-c2cc(F)ccc2F)cc1` gave PL biosyn Enam inactive.
`CC1(C)C2CC=C(/C=N/NC(N)=S)C1C2` (stereo not given) gave PL biosyn Enam inactive.
For Oc1ccc(Br)cc1/C=N/n1c(-c2ccc(Cl)cc2Cl)n[nH]c1=S the results were PL biosyn Enam inactive.
Screening CCn1c(CCC(N)=O)n[nH]c1=S returned PL biosyn Enam inactive.
`Fc1ccc(-c2cc(-c3ccccc3)c3ccccc3n2)cc1` gave PL biosyn Enam inactive.
Screening CCN1CCN(CCS(=O)(=O)OCC(F)(F)F)CC1 returned PL biosyn Enam inactive.
CN1/C(=C\C=Nc2ccccc2I)C(C)(C)c2ccccc21 was read as PL biosyn Enam inactive.
O=C(CC12CC3CC(CC(Br)(C3)C1)C2)Nc1nc2c(s1)CCCC2 was read as PL biosyn Enam inactive.
